Source: PubChem BioAssay (Tox21)
Results filed as inconclusive are left out. Calls of active or inactive are those of the source. Unless noted, calls come from the whole dose curve; as a rule, active = well fitted curve in the direction sought with a large enough effect in the repeat runs; inconclusive = weak or mixed curves; inactive = no such curve, though single readings can be large; an effect the other way counts as inactive or inconclusive.

Legend:
[1] = qHTS assay to identify small molecule antagonists of the sonic hedgehog signaling (Shh) pathway (AID 1259369; calls by dose curve; note: nearly all actives have a fitted effect of over 45% in size)
Outline: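 Read-out is luminescence from a firefly luciferase gene controlled by the Gli1 response element, in 3T3Gli1-Luc cells pre-incubated 4hr then exposed to compounds and conditioned medium for 24hr.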

[2] = target: Estrogen receptor beta (Homo sapiens) (UniProt Q92731); test: qHTS assay to identify small molecule agonists of the estrogen receptor beta (ER-beta) signaling pathway (AID 1259377; active = well fitted activation curve with a large enough effect in the signal ratio in the repeat runs, not every such curve was filed as active; the % refers to the signal ratio)
Outline: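 Ratiometric beta-lactamase FRET read-out came after 2 h substrate loading at room temperature. It followed 16 h compound treatment at 37C of GripTite HEK293T cells carrying a UAS-bla reporter, plated in 2% charcoal-stripped FBS medium.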

[3] = target: Estrogen receptor beta (Homo sapiens) (UniProt Q92731); test: qHTS assay to identify small molecule antagonists of the estrogen receptor beta (ER-beta) signaling pathway (AID 1259378; active = well fitted inhibition curve with a large enough effect in the signal ratio in the repeat runs, not every such curve was filed as active; the % refers to the signal ratio)
Outline: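 ER-beta-UAS-bla HEK293T (GripTite) cells in 2% charcoal-stripped FBS medium were preincubated 6 hr at 37C, dosed with compound, then stimulated with 1 nM E2 (final) for 16 hr; beta-lactamase reporter read by B/G FRET fluorescence after 2 hr substrate loading.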

[4] = qHTS assay to identify small molecule agonists of the androgen receptor (AR) signaling pathway in the presence of an antagonist - cell viability counter screen (AID 1259379);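 note: MDA-kb2 human breast cancer cells carrying an MMTV luciferase reporter; series mostly up to about 92 µM; nearly all actives have a fitted effect of over 25% in size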
Outline: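 Each compound was tested at 15 concentrations on MDA-kb2 cells in the presence of 3.0uM nilutamide. Viability was measured by CellTiter-Fluor fluorescence after a 16 hr incubation at 37C in a CO2-free atmosphere.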

[5] = qHTS assay to identify small molecule agonists of the estrogen receptor beta (ER-beta) signaling pathway - cell viability counter screen (AID 1259380); note: nearly all actives have a fitted effect of over 30% in size
Outline: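 Compounds dissolved in DMSO were pin-transferred onto ER-beta-UAS-bla HEK293T cells that had settled 6 hr, and exposure ran 16 hr at 37C. Following the reporter read, CellTiter-Glo luminescence after 30 min at room temperature indicated cytotoxicity.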

[6] = qHTS assay to identify small molecule antagonists of the estrogen receptor beta (ER-beta) signaling pathway - cell viability counter screen (AID 1259382); note: series mostly up to about 92 µM; nearly all actives have a fitted effect of over 55% in size
Outline: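 CellTiter-Glo ATP luminescence measured after the LiveBLAzer read in the same wells; ER-beta-UAS-bla HEK293T cells, 16 hr compound treatment with 1nM 17-beta-estradiol agonist at 37C, 5% CO2.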

[7] = qHTS assay to identify small molecule agonists of the estrogen receptor alpha (ER-alpha) signaling pathway in the presence of an antagonist - cell viability counter screen (AID 1259386);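 note: series mostly up to about 92 µM; cells exposed to compounds for 22 h at 37 °C before the viability read; nearly all actives have a fitted effect of over 30% in size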
Outline: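 Using estrogen-depleted VM7Luc4E2 cells, the 15-concentration compound series was applied together with 10.0nM ICI-182,780 and incubated 22hr at 37C/5% CO2. Cell viability was then scored by CellTiter-Fluor.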

[8] = target: Progesterone receptor (Homo sapiens) (UniProt P06401); test: qHTS assay to identify small molecule agonists of the progesterone receptor (PR) signaling pathway (AID 1346784; calls by dose curve; note: nearly all actives have a fitted effect of over 30% in size)
Outline: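 Agonist qHTS: compounds pinned onto 3,000 PR-UAS-bla HEK 293T cells per well in charcoal-stripped serum medium, 16hr at 37C, then beta-lactamase activity measured by LiveBLAzer FRET fluorescence after 2 hours at room temperature.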

[9] = target: Progesterone receptor (Homo sapiens) (UniProt P06401); test: qHTS assay to identify small molecule antagonists of the progesterone receptor (PR) signaling pathway (AID 1346795; active = well fitted inhibition curve with a large enough effect in the signal ratio in the repeat runs, not every such curve was filed as active; the % refers to the signal ratio)
Outline: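 Antagonist mode with agonist R5020 at 1 nM final and 16 hr incubation at 37C. Reporter was beta-lactamase driven by UAS in HEK293T (PR-UAS-bla), 2% charcoal-stripped serum; signal from LiveBLAzer FRET substrate, 2 hr at room temperature.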

[10] = qHTS assay to identify small molecule antagonists of the progesterone receptor (PR) signaling pathway - cell viability counter screen (AID 1346798); note: series mostly up to about 92 µM; nearly all actives have a fitted effect of over 50% in size
Outline: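 Cytotoxicity read as CellTiter-Glo luminescence (30 min, room temperature) in the same wells as the beta-lactamase readout. HEK293T PR-UAS-bla cells in charcoal-stripped 2% FBS received compound and R5020, then 16 h at 37C, 5% CO2.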

[11] = qHTS assay to identify small molecule agonists of the progesterone receptor (PR) signaling pathway - cell viability counter screen (AID 1346799; calls by dose curve; note: nearly all actives have a fitted effect of over 45% in size)
Outline: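 Cytotoxicity measured by CellTiter-Glo luminescence (30 min, RT) in the same wells as the PR beta-lactamase agonist read. Those HEK293T cells had 16 h compound treatment at 37 C in 2% charcoal-stripped FBS medium.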

[12] = qHTS assay to identify small molecule antagonists of the TGF-beta/Smad signaling pathway - cell viability counter screen (AID 1346824); note: nearly all actives have a fitted effect of over 50% in size
Outline: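 SBE-bla HEK 293T cells were plated overnight at 37 C, then given compounds in DMSO plus TGF-beta1 (added as 0.25 ng/mL solution) for 5 hr. After the bla read, CellTiter-Glo was added to the same wells and luminescence read after 30 min at room temperature.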

[13] = qHTS assay to identify small molecule agonists of the TGF-beta/Smad signaling pathway - cell viability counter screen (AID 1346829); note: top concentration of the series differs between compounds; nearly all actives have a fitted effect of over 45% in size
Outline: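 CellTiter-Glo luminescence readout; SBE-bla HEK 293T cells, overnight plating, compound 5 hr at 37 C/5% CO2, then bla substrate 2 hr RT, then CellTiter-Glo 30 min RT.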

[14] = qHTS assay to identify small molecule agonists of the TGF-beta/Smad signaling pathway (AID 1346859; active = well fitted activation curve with a large enough effect in the signal ratio in the repeat runs, not every such curve was filed as active; the % refers to the signal ratio; note: series mostly up to about 77 µM)
Outline: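 Fluorescence (ex 405 nm; em 460 and 530 nm) was read 2 h after LiveBLAzer FRET substrate at RT. The preceding compound treatment of overnight-plated SBE-bla HEK293T cells lasted 5 h at 37 C.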

[15] = target: Thyrotropin-releasing hormone receptor (Homo sapiens) (UniProt P34981); test: qHTS assay to identify small molecule antagonists of the thyrotropin-releasing hormone receptor (TRHR) signaling pathway (AID 1346877; active = well fitted inhibition curve with a large enough effect in the repeat runs, not every such curve was filed as active; note: series mostly up to about 51 µM)
Outline: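 Calcium signal in dye-loaded TRHR/HEK293 cells; compounds added 5 min before TRH (1 nM final); fluorescence monitored 3 min at 1 s steps.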

[16] = target: Thyrotropin-releasing hormone receptor (Homo sapiens) (UniProt P34981); test: qHTS assay to identify small molecule agonists of the thyrotropin-releasing hormone receptor (TRHR) signaling pathway (AID 1346891; calls by dose curve; note: series mostly up to about 58 µM)
Outline: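 Agonist-mode intracellular calcium readout: kinetic fluorescence over 3 min at 1 s intervals after compound addition to TRHR-HEK293 cells (18 h seeded, 2 h dye-loaded at 37 C). Fifteen concentrations, triplicates.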

[17] = target: Estrogen receptor (Homo sapiens) (UniProt P03372); test: qHTS assay to identify small molecule agonists of the estrogen receptor alpha (ER-alpha) signaling pathway in the presence of an antagonist (AID 1259383; calls by dose curve; note: top concentration of the series differs between compounds; nearly all actives have a fitted effect of over 15% in size)
Outline: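 Luminescent ERE-luciferase reporter, VM7Luc4E2 cells (endogenous ER-alpha); 10.0nM ICI-182,780 final; 15-point compound titration; 22hr at 37C; ONE-Glo, 30min RT.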

[18] = target: Thyrotropin receptor (Homo sapiens) (UniProt P16473); test: qHTS assay to identify small molecule antagonists of the thyroid stimulating hormone receptor (TSHR) signaling pathway (AID 1259385; calls by dose curve; note: nearly all actives have a fitted effect of over 20% in size)
Outline: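 TSHR-HEK293 cells were plated and held 18 h at 37C/5% CO2, then given compound plus Ro20-1724 and stimulated with TSH at 1.5 ng/mL final. After 30 min at room temperature, cAMP was detected with cAMP-d2/anti-cAMP-cryptate (1 h) by fluorescence.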

[19] = qHTS assay to identify small molecule agonists or antagonists of the thyroid stimulating hormone receptor (TSHR) signaling pathway - wild type cell line counter screen (AID 1259384; calls by dose curve)
Outline: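 Wild-type HEK293 cells were plated 18 h at 37 C/5% CO2, pin-dosed with compound plus Ro20-1724 medium, held 30 min at room temperature, then given cAMP-d2 and anti-cAMP-cryptate; fluorescence was read after 1 h. Fifteen concentrations, triplicate.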

Measured: Potency

Sequence of Thyrotropin-releasing hormone receptor (Homo sapiens) (P34981 whole entry, looked up): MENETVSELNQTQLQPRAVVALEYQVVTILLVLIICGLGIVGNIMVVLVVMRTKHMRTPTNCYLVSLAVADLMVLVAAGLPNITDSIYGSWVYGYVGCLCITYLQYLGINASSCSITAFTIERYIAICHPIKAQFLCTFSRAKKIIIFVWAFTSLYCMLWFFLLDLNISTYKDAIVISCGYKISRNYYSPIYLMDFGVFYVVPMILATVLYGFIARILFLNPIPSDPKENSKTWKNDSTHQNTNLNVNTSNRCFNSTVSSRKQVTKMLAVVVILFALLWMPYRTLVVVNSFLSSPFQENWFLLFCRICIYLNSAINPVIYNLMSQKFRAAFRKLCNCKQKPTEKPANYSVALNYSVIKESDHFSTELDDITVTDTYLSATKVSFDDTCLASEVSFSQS
Sequence of Progesterone receptor (Homo sapiens) (P06401 whole entry, looked up): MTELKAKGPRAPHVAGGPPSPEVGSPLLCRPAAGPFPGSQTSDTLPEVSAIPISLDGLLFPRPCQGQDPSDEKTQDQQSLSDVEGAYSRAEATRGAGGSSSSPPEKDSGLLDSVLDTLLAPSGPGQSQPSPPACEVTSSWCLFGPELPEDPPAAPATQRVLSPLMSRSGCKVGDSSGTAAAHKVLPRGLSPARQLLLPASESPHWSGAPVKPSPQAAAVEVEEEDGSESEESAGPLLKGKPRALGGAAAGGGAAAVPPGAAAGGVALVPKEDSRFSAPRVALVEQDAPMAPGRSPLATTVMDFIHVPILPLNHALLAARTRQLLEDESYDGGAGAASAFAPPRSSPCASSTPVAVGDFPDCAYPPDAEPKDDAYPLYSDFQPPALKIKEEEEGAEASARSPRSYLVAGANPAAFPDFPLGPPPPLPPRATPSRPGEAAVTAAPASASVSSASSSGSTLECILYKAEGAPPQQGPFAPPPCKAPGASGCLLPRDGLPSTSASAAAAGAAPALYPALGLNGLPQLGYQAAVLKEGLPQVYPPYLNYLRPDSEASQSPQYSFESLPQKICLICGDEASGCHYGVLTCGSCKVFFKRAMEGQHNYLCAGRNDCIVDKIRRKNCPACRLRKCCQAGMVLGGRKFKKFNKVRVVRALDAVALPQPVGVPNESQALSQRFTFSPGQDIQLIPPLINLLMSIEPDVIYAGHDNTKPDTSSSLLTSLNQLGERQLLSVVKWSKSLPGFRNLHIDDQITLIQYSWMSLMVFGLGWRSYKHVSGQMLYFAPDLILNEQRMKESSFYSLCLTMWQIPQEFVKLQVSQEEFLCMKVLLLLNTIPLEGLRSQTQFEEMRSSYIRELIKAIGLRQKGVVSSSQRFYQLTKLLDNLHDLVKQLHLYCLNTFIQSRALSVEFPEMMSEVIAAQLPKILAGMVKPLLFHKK
Sequence of Estrogen receptor beta (Homo sapiens) (Q92731 whole entry, looked up): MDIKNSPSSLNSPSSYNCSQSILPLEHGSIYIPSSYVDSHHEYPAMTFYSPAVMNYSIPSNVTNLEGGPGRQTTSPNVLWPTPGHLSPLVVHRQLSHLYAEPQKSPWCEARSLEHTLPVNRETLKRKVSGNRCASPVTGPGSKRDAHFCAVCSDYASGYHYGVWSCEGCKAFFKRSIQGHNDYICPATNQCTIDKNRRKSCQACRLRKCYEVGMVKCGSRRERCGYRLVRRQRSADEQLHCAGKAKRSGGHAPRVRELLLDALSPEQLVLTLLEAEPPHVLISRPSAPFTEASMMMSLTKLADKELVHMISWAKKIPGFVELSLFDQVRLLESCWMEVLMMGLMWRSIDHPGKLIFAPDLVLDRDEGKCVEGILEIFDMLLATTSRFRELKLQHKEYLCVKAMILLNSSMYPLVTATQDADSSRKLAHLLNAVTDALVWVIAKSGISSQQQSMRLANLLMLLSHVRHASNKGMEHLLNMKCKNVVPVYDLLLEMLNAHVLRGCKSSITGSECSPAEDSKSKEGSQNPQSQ
Sequence of Estrogen receptor (Homo sapiens) (P03372 whole entry, looked up): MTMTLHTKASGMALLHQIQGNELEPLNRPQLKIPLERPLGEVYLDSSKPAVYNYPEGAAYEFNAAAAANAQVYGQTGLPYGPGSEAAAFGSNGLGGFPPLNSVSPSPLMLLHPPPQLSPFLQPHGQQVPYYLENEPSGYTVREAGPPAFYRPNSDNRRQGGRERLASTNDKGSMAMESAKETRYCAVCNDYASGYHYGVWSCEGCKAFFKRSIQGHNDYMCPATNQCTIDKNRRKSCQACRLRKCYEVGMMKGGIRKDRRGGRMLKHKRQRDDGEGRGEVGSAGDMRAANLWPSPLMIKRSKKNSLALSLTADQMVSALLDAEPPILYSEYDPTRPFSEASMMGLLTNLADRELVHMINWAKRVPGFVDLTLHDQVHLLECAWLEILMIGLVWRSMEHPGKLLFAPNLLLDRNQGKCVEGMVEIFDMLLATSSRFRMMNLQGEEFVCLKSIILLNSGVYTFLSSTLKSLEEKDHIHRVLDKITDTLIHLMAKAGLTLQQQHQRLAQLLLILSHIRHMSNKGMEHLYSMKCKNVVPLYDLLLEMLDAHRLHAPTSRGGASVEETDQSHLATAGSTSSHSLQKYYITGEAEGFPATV
Sequence of Thyrotropin receptor (Homo sapiens) (P16473 whole entry, looked up): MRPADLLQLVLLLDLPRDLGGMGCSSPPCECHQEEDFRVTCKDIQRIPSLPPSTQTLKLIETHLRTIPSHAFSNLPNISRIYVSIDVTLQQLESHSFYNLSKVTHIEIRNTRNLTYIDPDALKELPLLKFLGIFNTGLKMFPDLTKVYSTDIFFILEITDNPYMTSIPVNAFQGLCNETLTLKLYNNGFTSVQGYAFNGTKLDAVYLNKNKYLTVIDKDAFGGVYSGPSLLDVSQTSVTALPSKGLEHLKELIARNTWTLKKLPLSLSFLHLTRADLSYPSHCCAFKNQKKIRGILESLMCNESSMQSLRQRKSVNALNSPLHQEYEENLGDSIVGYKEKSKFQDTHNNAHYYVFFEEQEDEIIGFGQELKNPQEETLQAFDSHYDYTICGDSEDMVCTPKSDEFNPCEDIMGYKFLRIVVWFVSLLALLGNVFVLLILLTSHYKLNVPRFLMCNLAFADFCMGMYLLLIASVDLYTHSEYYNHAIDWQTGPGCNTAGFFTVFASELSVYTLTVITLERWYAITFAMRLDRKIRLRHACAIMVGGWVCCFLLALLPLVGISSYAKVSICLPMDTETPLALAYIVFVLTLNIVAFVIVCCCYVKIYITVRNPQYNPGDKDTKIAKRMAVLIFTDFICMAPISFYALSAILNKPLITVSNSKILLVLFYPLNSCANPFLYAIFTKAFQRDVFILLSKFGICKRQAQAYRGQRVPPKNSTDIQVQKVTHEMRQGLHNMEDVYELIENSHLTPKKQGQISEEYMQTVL

Cc1ccccn1
not listed: [17] | [18] | [19]
inactive: all other assays above

Cc1ccc(C(N)=O)cc1N
not listed: [15] | [16] | [19]
inactive: all other assays above

S=C(S)NCCNC(=S)S
not listed: [9] | [15] | [16] | [17]
inactive: all other assays above

O=C(O)C1CCC(C(=O)O)CC1 (stereo not given)
not listed: [18]
inactive: all other assays above
